# CF NFkB block: cystic fibrosis NF-kB activation inhibition. KKLEB NF-kB-GFP reporter, PAF-induced, GFP fluorescence overnight. inhibition, % at 5 µM. 360,000 compounds, 0.86% hits. AID 588850;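 active means at least 50% inhibition at 5 µM, scaled per plate between neutral and stimulator controls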;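 further: PAF is a Pseudomonas aeruginosa culture filtrate used as stimulus; plate controls were PAF-stimulated DMSO wells for no effect and unstimulated DMSO wells for full effect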
# KKLEB tox: counter-screen for CF NF-kB inhibitors: cytotoxicity; KKLEB CF airway cells viability, ATPlite luminescence, overnight; active compounds read low; cells stimulated with P. aeruginosa culture filtrate; activity change (cytotoxicity), % at 5 µM; 360,000 compounds, 0.36% hits;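 active means corrected activity change at or below -50% at 5 µM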
# PPC-1+TRAIL kill: PPC-1 cancer cell killing with TRAIL present. cell killing (% activity), % at 4 µM or 5 µM. PPC-1 cells + TRAIL, ATPLite viability luminescence. 220,000 compounds, 0.41% hits;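 active means cell killing above 50% in the first pass at 4 µM, then a duplicate retest at 5 µM averaging 50% or more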;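 further: plate controls were cells with TRAIL plus DMSO for no effect and medium-only wells lacking cells for full effect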
# Peg3 prom inh: reduces Peg3 promoter-driven luciferase expression in HeLa | HeLa PEG-Prom luciferase reporter, luminescence, overnight | inhibition, % at 20 µM | 360,000 compounds, 1.7% hits;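 active means inhibition of at least 50% at 20 µM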
# HIF-2a inh: blocks HIF-2a reporter activity. 360,000 compounds, 0.72% hits. inhibition, % at 18.8 µM. 786-0 RCC cells HIF-2a reporter, luciferase luminescence, overnight. AID 624352;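 active means inhibition of the luminescence signal of 40% or more relative to plate controls, in a single-dose primary screen at 18.75 µM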
# TRAIL sens C8: sensitizes caspase-8 expressing cells to TRAIL. NB7+C8 cells + TRAIL, ATPlite viability luminescence. inhibition (viability loss, TRAIL sensitization), % at 10 µM. 360,000 compounds, 1% hits. AID 624354;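 active means compounds causing at least 50% loss of cell viability in the single-dose screen, relative to plate controls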
# An asterisk follows results filed as active; nt = no result given. Shown are actives, neighbours in structure and some others; about 3.1% of the full set was active somewhere.
SMILES,CF NFkB block,KKLEB tox,PPC-1+TRAIL kill,Peg3 prom inh,HIF-2a inh,TRAIL sens C8
COCC(C)n1c(C)cc(C(=O)COC(=O)c2oc3ccccc3c2C)c1C (stereo not drawn),-0.3,7.6,19.8,-72.0,-82.3,-12.0
Cc1ccc2c(c1)[C@H]1[C@H](CO2)[C@H](c2ccccc2)[C@]2(C)C(=O)Nc3ccccc3C(=O)N12,31.1,-20.9,nt,27.9,25.6,15.2
CCOc1ccccc1-n1c(CN2CCN(C(=O)c3ccco3)CC2)nc2ccccc2c1=O,26.6,-8.7,8.0,104.5*,32.4,3.5
CCCNC(=O)C1(C)CCCN(Cc2cc(-c3ccccc3)n(C)n2)C1 (stereo not drawn),21.5,-2.3,nt,2.4,7.9,2.8
O=C(COc1ccccc1)NCC(=O)N1CCCC(C(F)(F)F)C1 (stereo not drawn),26.7,2.0,nt,0.8,5.7,-19.7
Cc1cc(-c2ccccc2)nc(Nc2nc3c(C)cccc3c(=O)[nH]2)n1,-13.6,-14.1,nt,-46.0,-94.3,71.0*
CC[C@]12c3[nH]c4ccc(Cl)cc4c3CCN1C(=O)[C@@H](CC(=O)NCc1cccc(C(F)(F)F)c1)C[C@@H]2C(=O)N1CCN(C(=O)c2ccco2)CC1,34.9,-39.0,nt,45.1,-30.1,61.4*
CCOC(CNc1ncnc2sc(-c3ccccc3)cc12)OCC,3.5,-12.0,nt,-25.6,-38.4,-0.6
CCOc1ccc(/C=N/NC(=O)c2ccccc2NC(=O)c2ccc(OC)cc2)cc1,-2.4,-43.7,35.7,-142.0,-128.6,76.0*
Cc1nc(SCC(=O)Nc2nccs2)c(C#N)c(C)c1C,-11.9,-32.1,nt,4.9,16.2,79.6*
CCC(=O)Nc1cccc(-c2ccc(N3CCCCC3)nn2)c1,-4.9,-8.8,nt,-215.1,-86.8,83.2*
Cc1ccc(C(=O)COc2ccc3c(C)cc(=O)oc3c2)cc1,-1.0,6.8,nt,-69.0,-84.3,-10.9
COc1cc(NC(=O)COc2ccc(-n3cnnn3)cc2)c(OC)cc1Cl,36.9,-49.0,5.3,59.0*,13.6,22.1
CC[N+](C)(CC)CCC(c1ccccc1)C1CCCCC1 (stereo not drawn),-9.3,2.9,nt,13.9,19.7,4.2
O=C(O)Cc1ccc2sc(-c3ccccc3)nc2c1,6.8,-3.3,9.1,-40.0,-44.9,25.0
CC1(C)Cc2c(c(N3CCOCC3)nc3sc4c(=O)[nH]cnc4c23)CS1,35.1,-14.5,21.2,9.1,7.2,10.8
COc1cc(-c2noc(C)c2C#Cc2ccc(N)cc2)cc(OC)c1OC,51.7*,-21.3,nt,-66.5,-46.6,9.9
CCN(CC)CCNc1ncnc2c1sc1nc(N3CCOCC3)c3c(c12)CC(C)(C)SC3,38.2,-40.6,37.2,103.6*,34.0,23.5
COCCNc1c(-c2cc3ccc(C)c(C)c3[nH]c2=O)nc2ccccn12,4.9,-4.1,13.9,-311.2,-258.4,61.1*
CCCCOc1ccc(C(=O)N(CC)CC(=O)NCc2cccs2)cc1,-11.2,12.8,nt,8.1,-17.9,5.3
COc1ccc(Oc2c(Cl)cnn(-c3ccc(F)cc3)c2=O)cc1,-12.3,-1.8,6.9,20.9,10.7,86.6*
CCc1c(C)nc2cc(-c3ccc(Cl)cc3)[nH]n2c1=O,8.0,-7.0,nt,-339.6,-244.5,-0.2
C[C@@H]1CN([C@@H](C)CO)S(=O)(=O)c2ccc(Br)cc2O[C@H]1CN(C)C(=O)Nc1ccc2c(c1)OCO2,-3.2,4.6,nt,-16.9,-6.5,-20.9
CCOC(=O)[C@]12CCCC=C1N(CCC1=CCCCC1)C(=O)[C@H](CC(=O)NCC1CCCCC1)C2,nt,nt,nt,nt,-9.8,-11.5
O=S(=O)(Cc1ccccc1)N1CCNCC1,8.7,2.3,nt,-0.1,-16.0,-24.1
SMILES,CF NFkB block,KKLEB tox,PPC-1+TRAIL kill,Peg3 prom inh,HIF-2a inh,TRAIL sens C8
COc1ccc(-n2nc3cc(C)c(NC(=S)NC(=O)c4ccccc4C)cc3n2)cc1,55.2*,-59.4*,34.1,-239.2,-162.9,15.4
O=C(Nc1ccccc1N1CCCC1)c1ccc([N+](=O)[O-])o1,46.3,-16.4,nt,31.2,17.8,22.4
C=CCNC1=C(Cl)C(=O)c2ccccc2C1=O,17.2,-7.6,39.2,-1.1,-10.5,16.5
CCCC[C@@H]1Cc2[nH][nH]c(=O)c2[C@H](c2ccc(C(C)C)cc2)O1,nt,nt,nt,nt,1.9,-15.6
OC(c1ccc(F)c(F)c1)c1ncc(-c2ccc(F)cc2)[nH]1 (stereo not drawn),-8.7,-0.8,nt,-33.9,-68.6,8.0
O=C1/C(=C/c2ccc(F)cc2)SC(=S)N1CC(=O)N1CCCCC1c1cccnc1 (stereo not drawn),17.3,-5.7,nt,102.9*,34.1,-11.0
N#Cc1ccc(-c2ccc(Cl)cc2)nc1SCC(=O)c1cccc(Cl)c1,9.2,-16.7,0.7,85.5*,16.3,41.8
O=C(CSc1ncnc2c1sc1ccccc12)Nc1ccc(Br)cc1,42.6,-57.3*,-17.5,-6.8,9.6,10.6
CCc1ccccc1NC(=O)CN(c1ccc(OC)cc1OC)S(=O)(=O)c1ccccc1,21.9,-2.6,nt,24.6,26.0,0.2
CN(C)c1ccc(C(CNC(=O)c2ccc(-c3ccccc3)cc2)N2CCOCC2)cc1 (stereo not drawn),3.6,2.3,nt,-18.2,-5.9,-0.2
O=C(O)c1nc(-c2ccccc2)c(C(=O)NC2CC2)[nH]1,-13.4,2.8,nt,-3.8,1.7,-0.9
Cc1cccc(OCC(O)Cn2c(=N)n(CCN3CCCCC3)c3ccccc32)c1 (stereo not drawn),13.8,-13.9,29.8,94.9*,24.6,7.4
CCOC(=O)Cc1nnc(-c2ccccc2)o1,-12.8,-4.6,3.1,-25.1,-1.5,-9.2
O=C(CCl)N(CCCNC(=O)C(F)(F)F)c1ccc([N+](=O)[O-])cc1,20.0,-6.5,20.9,23.9,-13.0,94.7*
C[C@@H]1CN([C@@H](C)CO)S(=O)(=O)c2ccc(Br)cc2O[C@H]1CN(C)C(=O)Nc1ccc(C(F)(F)F)cc1,-12.8,-24.6,nt,52.5*,-12.9,2.7
COc1ccc2nc(N3C(=O)CNC3=S)sc2c1,-16.9,-0.5,34.7,-160.9,-180.2,49.8*
COc1oc(C(=O)NC2CCCCC2)c(-c2ccc(Cl)cc2)c1S(=O)(=O)c1ccccc1,-4.5,17.3,nt,4.1,1.0,88.6*

# Source: PubChem (Sanford-Burnham Center for Chemical Genomics)
